For some of these results: Measured potencies and affinities stand elsewhere.
Legend:
Design in all cases: scale not given: direction of the effect not stated beside the values
[1] = target: Protein translocase subunit SecA (Escherichia coli (strain K12)) (UniProt P10408); assay: Assay to Identify E. coli SecA ATPase Inhibitors; assay type: functional; settings: 30 µM
[2] = target: T1, Ubiquitin-activating enzyme e1, putative (Leishmania donovani (strain BPK282A1)) (UniProt E9BSI1); assay: Leishmania donovani Ubiquitin Activating Enzyme (LdE1); assay type: functional; settings: 30 µM
T1 sequence (whole entry): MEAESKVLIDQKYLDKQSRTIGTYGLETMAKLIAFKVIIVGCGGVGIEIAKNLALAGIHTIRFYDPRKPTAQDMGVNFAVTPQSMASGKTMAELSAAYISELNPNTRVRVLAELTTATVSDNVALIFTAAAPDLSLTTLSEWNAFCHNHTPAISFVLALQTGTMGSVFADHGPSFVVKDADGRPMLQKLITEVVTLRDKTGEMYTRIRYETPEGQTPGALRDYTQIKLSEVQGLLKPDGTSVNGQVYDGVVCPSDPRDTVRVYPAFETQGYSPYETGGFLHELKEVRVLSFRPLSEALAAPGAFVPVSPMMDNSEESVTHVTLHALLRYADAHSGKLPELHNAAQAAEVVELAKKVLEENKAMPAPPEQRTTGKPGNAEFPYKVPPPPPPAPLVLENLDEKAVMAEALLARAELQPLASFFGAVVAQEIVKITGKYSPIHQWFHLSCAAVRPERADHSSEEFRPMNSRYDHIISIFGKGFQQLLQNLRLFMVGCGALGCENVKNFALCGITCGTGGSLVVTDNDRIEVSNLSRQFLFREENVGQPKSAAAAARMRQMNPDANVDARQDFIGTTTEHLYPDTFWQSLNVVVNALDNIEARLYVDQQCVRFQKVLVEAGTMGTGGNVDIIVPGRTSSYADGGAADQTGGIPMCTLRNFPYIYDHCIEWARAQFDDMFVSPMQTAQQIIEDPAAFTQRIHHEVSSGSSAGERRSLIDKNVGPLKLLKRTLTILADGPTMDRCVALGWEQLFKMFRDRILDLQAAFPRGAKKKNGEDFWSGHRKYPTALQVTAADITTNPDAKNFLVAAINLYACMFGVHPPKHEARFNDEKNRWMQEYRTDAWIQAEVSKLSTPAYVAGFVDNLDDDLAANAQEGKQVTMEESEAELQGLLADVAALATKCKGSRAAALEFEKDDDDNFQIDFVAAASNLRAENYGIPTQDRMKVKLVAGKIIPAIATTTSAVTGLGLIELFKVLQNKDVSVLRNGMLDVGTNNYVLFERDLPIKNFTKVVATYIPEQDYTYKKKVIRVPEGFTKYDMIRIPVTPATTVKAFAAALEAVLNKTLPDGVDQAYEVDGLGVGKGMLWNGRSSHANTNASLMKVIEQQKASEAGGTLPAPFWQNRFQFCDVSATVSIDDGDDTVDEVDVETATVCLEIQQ

[3] = target: Sialic acid-binding Ig-like lectin 9 (Homo sapiens) (UniProt Q9Y336); assay: Hs-Siglec9 ALPHAscreen SOP 20170721; settings: 10 µM
Trypanosoma cruzi = assay: Trypanosoma cruzi phosphomannomutase and mannose-1-phosphate guanylyltransferase assay; assay type: functional; settings: 10 µM
[4] = target: T2, Arginase-2, mitochondrial (Homo sapiens) (UniProt P78540); assay: in vitro enzyme assay to detect the production of urea directly proportional to the activity of Arginase II; assay type: functional; settings: 33.3 µM; note: in the data most compounds retested in dose-response had high values
T2 sequence (whole entry): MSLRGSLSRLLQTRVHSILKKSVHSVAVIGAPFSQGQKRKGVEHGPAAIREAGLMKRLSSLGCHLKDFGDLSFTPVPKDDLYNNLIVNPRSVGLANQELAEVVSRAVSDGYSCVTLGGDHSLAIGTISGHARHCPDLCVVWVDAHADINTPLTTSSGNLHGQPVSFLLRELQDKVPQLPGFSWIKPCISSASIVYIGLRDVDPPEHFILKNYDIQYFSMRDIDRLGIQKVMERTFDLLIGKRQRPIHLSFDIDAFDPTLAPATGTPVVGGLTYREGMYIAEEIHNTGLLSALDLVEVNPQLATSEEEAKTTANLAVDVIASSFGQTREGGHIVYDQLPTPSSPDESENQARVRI

[5] = target: T3, Proteasome subunit beta (Trypanosoma cruzi) (UniProt O96673); assay: Trypanosoma cruzi proteasome chymotrypsin-like activity (TcProtChymo) assay.; note: in the data most compounds retested in dose-response had high values; assay type: functional; settings: 9.37 µM
T3 sequence (whole entry): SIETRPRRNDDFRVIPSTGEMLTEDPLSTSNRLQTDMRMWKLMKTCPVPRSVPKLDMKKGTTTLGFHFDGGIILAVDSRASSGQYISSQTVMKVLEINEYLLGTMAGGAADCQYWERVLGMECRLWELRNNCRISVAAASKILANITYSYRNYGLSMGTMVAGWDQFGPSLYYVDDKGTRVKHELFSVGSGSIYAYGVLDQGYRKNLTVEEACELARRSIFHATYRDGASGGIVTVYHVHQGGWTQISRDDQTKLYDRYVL

Homo sapiens = species: Homo sapiens; assay: To identify inhibition of the IFN signalling (Jak-Stat) pathway via expression of an eGFP reporter gene under the control of an IFN-stimulated response element (ISRE) containing MxA promoter.; assay type: functional; settings: 30 µM
[6] = target: T4, Tyrosyl-tRNA synthetase, putative (Trypanosoma cruzi (strain CL Brener)) (UniProt Q4DSP6); assay: Trypanosoma cruzi tyrosyl tRNA synthetase (TcYRS) _High Tyrosine SOP; assay type: functional; settings: 30 µM; note: in the data most compounds retested in dose-response had high values
T4 sequence (whole entry): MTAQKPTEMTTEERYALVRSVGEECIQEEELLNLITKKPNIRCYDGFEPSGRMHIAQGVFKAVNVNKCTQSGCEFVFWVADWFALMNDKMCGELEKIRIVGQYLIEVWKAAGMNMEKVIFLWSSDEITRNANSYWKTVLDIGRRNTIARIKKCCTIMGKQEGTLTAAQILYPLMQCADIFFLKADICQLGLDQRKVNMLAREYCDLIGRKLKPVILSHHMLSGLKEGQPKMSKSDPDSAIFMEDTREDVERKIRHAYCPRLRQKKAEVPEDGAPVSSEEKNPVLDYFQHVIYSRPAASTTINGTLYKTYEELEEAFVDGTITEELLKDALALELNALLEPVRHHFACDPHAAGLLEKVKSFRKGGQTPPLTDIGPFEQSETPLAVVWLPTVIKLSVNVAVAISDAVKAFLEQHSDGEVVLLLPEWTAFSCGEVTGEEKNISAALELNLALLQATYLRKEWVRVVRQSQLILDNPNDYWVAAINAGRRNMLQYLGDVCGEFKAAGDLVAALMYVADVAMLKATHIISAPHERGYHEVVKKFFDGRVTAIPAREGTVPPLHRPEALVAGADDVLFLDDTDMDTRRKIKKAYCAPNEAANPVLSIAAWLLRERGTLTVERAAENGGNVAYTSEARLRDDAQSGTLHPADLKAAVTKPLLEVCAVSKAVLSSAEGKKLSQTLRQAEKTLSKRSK

[7] = target: T4, Tyrosyl-tRNA synthetase, putative (Trypanosoma cruzi (strain CL Brener)); assay: Trypanosoma cruzi tyrosyl tRNA synthetase (TcYRS) SOP; assay type: functional; settings: 30 µM
[8] = target: Chromo domain-containing protein 1 (Saccharomyces cerevisiae (strain ATCC 204508 / S288c) (Baker's yeast)) (UniProt P32657); assay: ScCHD-1 Enzyme Inhibition Assay; assay type: functional; settings: 30 µM; note: in the data most compounds retested in dose-response had high values
Sequence of Chromo domain-containing protein 1 (Saccharomyces cerevisiae (strain ATCC 204508 / S288c) (Baker's yeast)) (P32657 whole entry, the tested form may be a part): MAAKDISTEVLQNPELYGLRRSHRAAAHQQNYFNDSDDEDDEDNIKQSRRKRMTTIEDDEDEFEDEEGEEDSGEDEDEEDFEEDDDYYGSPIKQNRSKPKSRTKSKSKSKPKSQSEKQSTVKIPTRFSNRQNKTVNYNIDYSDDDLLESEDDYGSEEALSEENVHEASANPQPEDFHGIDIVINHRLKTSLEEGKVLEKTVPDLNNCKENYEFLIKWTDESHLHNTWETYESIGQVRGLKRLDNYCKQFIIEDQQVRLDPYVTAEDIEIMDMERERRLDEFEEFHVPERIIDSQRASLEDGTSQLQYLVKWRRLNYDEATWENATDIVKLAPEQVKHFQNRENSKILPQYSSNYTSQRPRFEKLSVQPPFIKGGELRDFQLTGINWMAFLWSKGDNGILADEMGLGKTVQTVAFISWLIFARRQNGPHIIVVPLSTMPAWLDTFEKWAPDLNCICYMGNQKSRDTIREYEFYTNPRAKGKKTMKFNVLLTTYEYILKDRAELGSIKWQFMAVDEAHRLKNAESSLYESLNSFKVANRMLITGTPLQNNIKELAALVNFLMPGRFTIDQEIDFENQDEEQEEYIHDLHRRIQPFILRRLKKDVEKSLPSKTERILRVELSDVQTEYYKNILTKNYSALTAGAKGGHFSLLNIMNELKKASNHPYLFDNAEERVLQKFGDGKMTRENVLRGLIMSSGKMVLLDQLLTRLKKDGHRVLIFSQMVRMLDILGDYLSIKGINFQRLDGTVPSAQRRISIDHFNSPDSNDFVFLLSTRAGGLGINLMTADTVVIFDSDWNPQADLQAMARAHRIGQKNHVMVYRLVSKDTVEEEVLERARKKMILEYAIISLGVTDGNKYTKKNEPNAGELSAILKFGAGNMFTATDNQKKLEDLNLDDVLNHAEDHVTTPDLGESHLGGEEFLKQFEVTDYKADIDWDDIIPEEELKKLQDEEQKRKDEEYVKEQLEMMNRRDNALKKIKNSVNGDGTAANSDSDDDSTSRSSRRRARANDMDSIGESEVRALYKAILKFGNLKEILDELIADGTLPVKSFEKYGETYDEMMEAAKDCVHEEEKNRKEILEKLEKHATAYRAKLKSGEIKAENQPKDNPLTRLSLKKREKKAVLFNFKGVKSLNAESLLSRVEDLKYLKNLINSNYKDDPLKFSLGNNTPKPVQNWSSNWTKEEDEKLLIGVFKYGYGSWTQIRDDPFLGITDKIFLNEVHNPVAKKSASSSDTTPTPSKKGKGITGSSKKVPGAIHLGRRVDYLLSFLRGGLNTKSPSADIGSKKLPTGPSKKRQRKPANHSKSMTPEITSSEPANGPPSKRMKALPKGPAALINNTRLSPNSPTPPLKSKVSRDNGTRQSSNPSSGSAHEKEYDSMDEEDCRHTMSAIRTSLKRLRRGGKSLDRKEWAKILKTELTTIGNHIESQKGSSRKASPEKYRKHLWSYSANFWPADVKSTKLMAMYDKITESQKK

Sequence of Protein translocase subunit SecA (Escherichia coli (strain K12)) (P10408 whole entry): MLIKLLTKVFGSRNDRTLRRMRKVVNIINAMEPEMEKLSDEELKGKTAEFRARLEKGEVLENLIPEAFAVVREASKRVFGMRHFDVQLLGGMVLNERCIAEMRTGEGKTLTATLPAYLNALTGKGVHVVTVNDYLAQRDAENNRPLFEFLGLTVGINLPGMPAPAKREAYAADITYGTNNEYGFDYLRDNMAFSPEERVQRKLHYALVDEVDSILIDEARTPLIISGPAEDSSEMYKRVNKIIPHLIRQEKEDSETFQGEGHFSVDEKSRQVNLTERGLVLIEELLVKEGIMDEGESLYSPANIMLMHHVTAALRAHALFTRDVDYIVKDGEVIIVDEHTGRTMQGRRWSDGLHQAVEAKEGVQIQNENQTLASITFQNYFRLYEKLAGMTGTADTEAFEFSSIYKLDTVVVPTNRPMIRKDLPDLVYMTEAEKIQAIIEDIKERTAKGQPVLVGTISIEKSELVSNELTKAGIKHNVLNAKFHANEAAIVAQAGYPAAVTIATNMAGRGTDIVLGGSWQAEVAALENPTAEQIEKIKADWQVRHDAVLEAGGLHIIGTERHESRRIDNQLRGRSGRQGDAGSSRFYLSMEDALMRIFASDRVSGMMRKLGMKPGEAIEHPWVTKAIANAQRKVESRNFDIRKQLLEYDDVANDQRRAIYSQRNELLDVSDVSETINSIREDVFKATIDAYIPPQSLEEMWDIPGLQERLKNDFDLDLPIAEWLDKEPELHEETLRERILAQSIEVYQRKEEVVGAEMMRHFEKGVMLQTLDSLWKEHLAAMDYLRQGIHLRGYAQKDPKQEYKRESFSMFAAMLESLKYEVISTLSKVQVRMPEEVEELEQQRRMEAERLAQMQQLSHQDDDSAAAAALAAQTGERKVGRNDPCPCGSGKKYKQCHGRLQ
Sequence of Sialic acid-binding Ig-like lectin 9 (Homo sapiens) (Q9Y336 whole entry): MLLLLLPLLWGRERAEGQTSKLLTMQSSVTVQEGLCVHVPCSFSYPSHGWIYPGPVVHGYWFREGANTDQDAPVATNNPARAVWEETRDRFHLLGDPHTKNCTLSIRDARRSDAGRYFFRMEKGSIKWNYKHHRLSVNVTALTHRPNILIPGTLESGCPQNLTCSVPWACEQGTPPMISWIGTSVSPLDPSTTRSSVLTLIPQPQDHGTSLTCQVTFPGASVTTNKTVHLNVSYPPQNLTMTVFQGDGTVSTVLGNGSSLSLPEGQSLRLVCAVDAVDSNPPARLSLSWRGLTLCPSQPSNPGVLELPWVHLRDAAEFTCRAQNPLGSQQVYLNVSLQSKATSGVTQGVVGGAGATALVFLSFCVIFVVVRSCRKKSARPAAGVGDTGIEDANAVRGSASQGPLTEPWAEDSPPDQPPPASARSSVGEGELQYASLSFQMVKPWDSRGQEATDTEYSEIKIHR

Structure (SMILES) | Percent Effect [1] [%] | Percent Effect [2] [%] | Percent Effect [3] [%] | Percent Effect (Trypanosoma cruzi) [%] | Percent Effect [4] [%] | Percent Effect [5] [%] | Percent Effect (Homo sapiens) [%] | Percent Effect [6] [%] | Percent Effect [7] [%] | Percent Effect [8] [%]
N#Cc1c(C2CC2)cc(-c2ccc(O)cc2)nc1N | -6.18 | 2.7 | 3.32 | -1.46 | 4.54 | 23.6 | 48.6 | -0.532 | 7.32 | -2.85
Cn1ccc(CN2CCC(NC(=O)Cc3ccccc3)CC2)cc1=O | -2.78 | 5.13 | -5.06 | 6.85 | 2.87 | 6.74 | -7.1 | 7.18 | 13.2 | -3.86
Cc1ccsc1C(=O)N1Cc2ccccc2C2(CCN(C)CC2)C1 | -4.41 | -1.3 | -5.71 | -5.55 | -2.02 | 5.56 | -24.7 | 1.58 | 2.56 | -2.8
O=C(CSc1ccccn1)N1C[C@H]2CC[C@@H]1CN(Cc1cscn1)C2 | -11.4 | 0 | 4.87 | -3.78 | -0.35 | 13.9 | 11.3 | -3.72 | -4.88 | -3.86
CNC(=O)c1cccnc1Oc1ccccc1 | -2.06 | 19.5 | 16.3 | 5.07 | 0 | 13.5 | 10 | 4.83 | 12.5 | -9.58
CC(C)NC(=O)N1CCC2(C1)CN(c1ccsc1)C(=O)CN2C (stereo not given) | -2.47 | 9.09 | -13.1 | -3.41 | 5.26 | 20.6 | -8.36 | 6.84 | 10.3 | 10.4
Cc1ncc2c(n1)CN(CCCc1nc3ccccc3o1)CC2 | -8.07 | 10.7 | 3.45 | 0 | -3.1 | 8.91 | -14.7 | 22.6 | 28.2 | -7.47
O=C(NCCCn1ccnc1)N1CCCC1c1cccs1 (stereo not given) | -1.21 | 12.8 | -12.2 | 6.67 | 8.2 | 11 | -4.65 | 7.18 | 18.1 | -5.02
Cn1ccc2ccc(C(=O)N3CCN(C(=O)N4CCOCC4)CC3)cc21 | -5.67 | 24.3 | 12.2 | 9.6 | 3.85 | 13.2 | 14.4 | 9.04 | 17.1 | -1.13
CCn1cc(NC(=O)NCc2ccc3c(c2)OCCO3)cn1 | -3.41 | 20.8 | 4.42 | -2.98 | 4.3 | 7.37 | 12.6 | 11.8 | 21.2 | -7.59
O=C(NCc1cc[nH]n1)NCC(c1ccc(F)cc1)N1CCOCC1 (stereo not given) | -1.44 | 23.1 | -10.9 | 4.79 | 2.87 | 7.93 | 8.57 | 4.31 | 20.5 | -7.47
CC(C)c1nc(CN(C)C2CCN(CCNS(C)(=O)=O)C2)no1 (stereo not given) | -0.486 | 15.6 | -6.45 | -5.78 | -11.7 | 12.5 | 12.2 | 3.92 | 7.06 | -13
CN(C)C(=O)CN1C(=O)CCC12CCN(Cc1cccn1C)CC2 | -0.209 | -1.3 | 0.456 | 3 | -0.913 | 11.9 | 7.89 | 10.6 | 20 | -9.53
COc1cccc(S(=O)(=O)N2CCC(O)(CN(C)C)C2)c1 (stereo not given) | -2.81 | 4 | -1.76 | -3.35 | 4.42 | 9.2 | -4 | 1.06 | 7.5 | -23.8
Cc1nc(C)n(CC2CCCN2Cc2cn3c(C)cccc3n2)n1 (stereo not given) | -1.02 | 2.67 | 7.22 | 4.62 | 2.66 | 8.4 | -19.9 | 1.58 | 5.13 | -11.6
CCN(C)c1ncnc2c1CCN(Cc1ccoc1)CC2 | -6.65 | 19.5 | -3.79 | 8.86 | -7.69 | 18.8 | -6.57 | 3.68 | 15.4 | -1.25
O=C(c1cc(C2CC2)on1)N1CCCC(n2cncn2)C1 (stereo not given) | -3.26 | 15.4 | -20 | 9.48 | -0.82 | 20.7 | 15.6 | 4.31 | 22.9 | 30.2
Cc1cnn(C2CCCN(C(=O)Cc3ccc(-n4cccn4)cc3)C2)c1 (stereo not given) | -6.71 | -2.67 | 3.46 | 3.81 | 2.66 | 1.27 | 6.09 | -1.58 | 5.13 | -7.75
O=C1CC2(CCCNC2)C(=O)N1Cc1ccc(F)cc1 (stereo not given) | -2.69 | 11.7 | -3.81 | -5.82 | 2.28 | 6.95 | 15.5 | 0.966 | -2.5 | -0.664
